The text below walks through data of PubChem BioAssay (NCI).

Experiment [1] is described as follows: NCI Yeast Anticancer Drug Screen. Data for the rad50 strain (AID 155).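 Note: 0% = growth of vehicle-only cultures of the same strain.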 Particulars: S. cerevisiae rad50 strain growth inhibition; at 50.0 µM; hits give high values. In a few lines:
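Vehicle-treated cultures provide the reference for the growth inhibition reported for compound-exposed, repair-deficient yeast.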

Experiment [2] can be described thus: NCI Yeast Anticancer Drug Screen. Data for the mec2-1 strain (AID 157). Particulars: S. cerevisiae mec2-1 strain, at 50.0 µM, hits give high values. In a few lines:
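Readout is yeast growth inhibition, normalised to vehicle-treated controls, in the mec2-1 strain exposed to compound.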

The nature of experiment [3]: NCI Yeast Anticancer Drug Screen. Data for the sgs1 mgt1 strain (AID 161).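 Note: 0% = growth of cultures given vehicle only.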 The settings on record: S. cerevisiae sgs1 mgt1 strain, at 50.0 µM, hits give high values. The gist of the method: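 Percent growth inhibition was derived by comparing compound-exposed mutant yeast with vehicle-exposed cultures. The strain carries alterations in DNA damage repair.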
Experiment [4] in a line: NCI Yeast Anticancer Drug Screen. Data for the cln2 rad14 strain (AID 165).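 Note: 0% = growth equal to vehicle treated cultures.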 The settings on record: S. cerevisiae cln2 rad14 strain, at 50.0 µM, hits give high values. The gist of the method:
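Relative to vehicle controls, growth inhibition of compound-treated cln2 rad14 yeast was recorded.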

Experiment [5] in a line: NCI Yeast Anticancer Drug Screen. Data for the bub3 strain (AID 167). Particulars: S. cerevisiae bub3 mutant strain, at 50.0 µM, hits give high values. In a few lines:
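Mutant yeast screening strain plus compound; vehicle-treated cultures serve as the 0% inhibition reference.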

Experiment [6] in a line: NCI Yeast Anticancer Drug Screen. Data for the mlh1 rad18 strain (AID 175). Particulars: S. cerevisiae mlh1 rad18 strain growth inhibition; at 50.0 µM; hits give high values. The gist of the method: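 Test agents were incubated with a yeast strain of defined genotype (DNA damage repair defect). Inhibition of growth was derived by comparison with vehicle-exposed cultures.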

About 79,000 compounds went through this panel and 15% of them were active in at least one assay; those are over-represented in the sample as a whole. Values without a mark were called inactive. Activity calls are given as the source filed them. Cut-off read from the data, not from the text of the source: active = growth inhibition above about 70%; inactive = the rest.

`Cc1ccc2nc(Nc3ccc(Cl)cc3)cc(C(O)C3CCCCN3)c2c1` (stereo not drawn): the growth inhibition is 99.5% (active) in experiment [1]; 99.8% (active) in experiment [2]; 99.7% (active) in experiment [3]; 99.2% (active) in experiment [4]; 88.8% (active) in experiment [5]; 99.5% (active) in experiment [6].

In the case of `O=C(O)C1CC2CC(=O)C1C2` (stereo not drawn), the growth inhibition was 12.8% in experiment [1]; -5.45% in experiment [2]; -0.85% in experiment [3]; -9.75% in experiment [4]; 3.4% in experiment [5]; 9% in experiment [6].

Consider `COc1ccc2c(ccc3[nH]c4c(C)cnc(NCCCN(C)C)c4c32)c1`, for which the growth inhibition in experiment [1] is -16.6%; in experiment [2], -7.6%; in experiment [3] it was -2.7%; in experiment [4], -3.55%; in experiment [5], 4.05%; in experiment [6] it was -7.85%.

Take `c1ccc2c(c1)C(=NOc1nc3ccccc3c3ccccc13)c1ccccc1-2`: the growth inhibition was -4.85% in experiment [1]; 10.6% in experiment [2]; 8.75% in experiment [3]; 3.65% in experiment [4]; 7.95% in experiment [5]; 12% in experiment [6].

As to `NC(=O)NNC/C(Cl)=C(\Cl)C(=O)O`, the growth inhibition was -1.65% in experiment [1]; -19.4% in experiment [2]; 8.7% in experiment [3]; 16.9% in experiment [4]; 5.5% in experiment [5]; 2.85% in experiment [6].

With `COc1cccc(OC)c1C`, the growth inhibition was 15.1% in experiment [1]; -11.1% in experiment [2]; -10.6% in experiment [3]; 14.6% in experiment [4]; -4.25% in experiment [5]; 16.6% in experiment [6].

On to `CCC(C)c1ccc(CCO)cc1` (stereo not drawn), for which the growth inhibition in experiment [1] is 27.2%; in experiment [2], 2.4%; in experiment [3], -10.2%; in experiment [4], 10%; in experiment [5] it was -6.65%; in experiment [6], 4.45%.

On to `CCOC(=O)NC(C(=O)OCC)(N1CCN(c2cc3c(cc2F)c(=O)c(C(=O)O)cn3CC)CC1)C(F)(F)F` (stereo not drawn), for which the growth inhibition is -10.5% in experiment [1]; -25.2% in experiment [2]; -11.1% in experiment [3]; -24.4% in experiment [4]; -7.55% in experiment [5]; -5.05% in experiment [6].

As for `Nc1[nH]c(=O)ncc1-c1cccc(Cl)c1`, the growth inhibition in experiment [1] is -6.45%; in experiment [2], -4.15%; in experiment [3], 11.6%; in experiment [4], -7.8%; in experiment [5] it was 5.2%; in experiment [6], 33.1%.

In the case of `OC1CC/C=C\CC/C=C/CCC1O` (stereo not drawn), the growth inhibition was -5.75% in experiment [1]; 6.45% in experiment [2]; 0.5% in experiment [3]; 24.1% in experiment [4]; 3.8% in experiment [5]; 0.55% in experiment [6].

Regarding `COc1cc2nc(C)oc(=O)c2cc1OC`, the growth inhibition was 19.1% in experiment [1]; -16.8% in experiment [2]; 10.9% in experiment [3]; -28.4% in experiment [4]; -12.3% in experiment [5]; 0.85% in experiment [6].

Consider `Brc1ccc(N=C2NN=CC2(c2ccccc2)c2ccccc2)cc1`, for which the growth inhibition in experiment [1] was 25.6%; in experiment [2] it was 1.75%; in experiment [3] it was 6.75%; in experiment [4] it was 4.85%; in experiment [5], 19.6%; in experiment [6] it was -1.15%.

For `OC1C=CC2CCC1C2` (stereo not drawn), the growth inhibition in experiment [1] is -4.85%; in experiment [2], 7.15%; in experiment [3] it was -16.4%; in experiment [4] it was 6%; in experiment [5] it was 10.8%; in experiment [6], 5.2%.

With `NC1=Nc2cc(C(F)(F)F)ccc2Sc2nc3ccccc3n21`, the growth inhibition in experiment [1] is 4%; in experiment [2], -15.8%; in experiment [3], 20.1%; in experiment [4] it was 13.2%; in experiment [5], 22.4%; in experiment [6], 5.65%.

As for `CC(=O)OCC1OC(n2c(-c3ccccc3)c(N=Nc3ccccc3)c(C)c(C#N)c2=S)C(OC(C)=O)C(OC(C)=O)C1OC(C)=O` (stereo not drawn), the growth inhibition is -14% in experiment [1]; -17.4% in experiment [2]; -20.2% in experiment [3]; 11.5% in experiment [4]; 2.55% in experiment [5]; 9.75% in experiment [6].

Consider `CN1CCc2sccc2C(c2ccccc2)O1` (stereo not drawn), for which the growth inhibition is 0.75% in experiment [1]; 16.1% in experiment [2]; -3.8% in experiment [3]; 0.65% in experiment [4]; 17.2% in experiment [5]; -3.4% in experiment [6].

For `CCOC1(c2ccccc2)CCNCC1`, the growth inhibition in experiment [1] was 21.9%; in experiment [2] it was -0.65%; in experiment [3] it was 29.4%; in experiment [4] it was 15.7%; in experiment [5], 16.3%; in experiment [6], 12.9%.

For `BrC1CC2CCCCC2CC1Br` (stereo not drawn), the growth inhibition in experiment [1] is -1.45%; in experiment [2] it was 22.3%; in experiment [3], 21.4%; in experiment [4] it was -9.75%; in experiment [5], 8.8%; in experiment [6] it was 9.65%.
